Experiments:
Assay type in all cases: functional
Plasmodium falciparum [1] = assay: GSK_TCMDC: Inhibition of Plasmodium falciparum 3D7 in whole red blood cells, using parasite LDH activity as an index of growth. Test compounds present at 2uM
Plasmodium falciparum [2] = assay: GSK_TCMDC: Inhibition of Plasmodium falciparum Dd2 in whole red blood cells, using parasite LDH activity as an index of growth. Test compounds present at 2uM
HepG2 = assay: GSK_TCMDC: Percent inhibition of human HepG2 cell line. Test compounds present at 10uM.

SMILES	Inhibition (Plasmodium falciparum [1])	Inhibition (Plasmodium falciparum [2])	Inhibition (HepG2)
Cc1ccc2[nH]c(C)cc(=NN=CC=Cc3ccccc3)c2c1	92%	28%	0%
COc1cccc(CN2CCCC(OC(c3ccc(F)cc3)c3ccc(F)cc3)C2)c1O (stereo unspecified)	95%	95%	8%
Cc1c(F)cc(C(=O)NC2CC2)cc1-c1ccc2c(cnn2S(=O)(=O)c2ccc(Cl)s2)c1	81%	50%	24%
COc1ccc(-c2ccc(NC(=O)c3ccc(Cl)cc3)cc2)cc1CN(C)CCO.O=C(O)C(F)(F)F	92%	43%	43%
Nc1nccc(-c2ccc3c(-c4cccc(F)c4)cnc(N)c3c2)n1	93%	44%	41%
O=C(NCCCCN1CCC(c2ccc(Br)cc2)CC1)c1ccc(NC(=O)c2ccc(Cl)cc2)cc1	100%	86%	17%
C#CCCOc1ccc2ccccc2c1CNCCCCCCNCc1c(OCCC#C)ccc2ccccc12	100%	65%	100%
Cc1cc(=O)[nH]c2cc(Nc3ccnc(Nc4cccc(C(N)=O)c4)n3)ccc12.Cl	99%	98%	27%
CC(C)Cn1c(N)cc(=O)n(C)c1=O	100%	0%	3%
O=C(/C=C/c1c(Cl)cccc1Cl)NC1CCC(CN2CCC(Cc3cc4ccccc4[nH]3)CC2)CC1 (stereo unspecified)	91%	17%	97%
COc1cccc2cc(C(=O)N[C@@H](CC(C)C)C(=O)NC3CC[C@@H](C)N(C(=O)Nc4ccncc4)CC3=O)oc12 (stereo partly specified)	95%	90%	7%
Nc1ncc(-c2ccc(Cl)c(Cl)c2)c(N)n1	94%	0%	65%
CCNc1cc(-c2cccc(OC)c2)nc(Nc2ccc(F)cc2)n1	87%	23%	11%
N#Cc1cncc(-c2nc3c(N4CCC(Cc5ccccc5)CC4)cccc3n2CCNCc2ccccc2)c1.O=C(O)C(F)(F)F	99%	99%	2%
Nc1nc(N)c2c(CCc3ccc4ccccc4c3)cccc2n1	100%	6%	56%
Cc1cc(OCCCNc2nc(NCCc3ccc(O)cc3)nc(N3CCNCC3)n2)c(Cl)c(C)c1Cl.O=C(O)C(F)(F)F	99%	8%	54%
CCCCCCc1c(C)nc2cc(OC)ccc2c1O	97%	97%	10%
Cc1cc2c(cc1C(F)(F)F)N(C(=O)Nc1ccc(OCCN(C)C)c(C(F)(F)F)c1)CC2.Cl	93%	23%	38%
Cc1cnc(CN(Cc2ccc(-c3ccc(CNCCc4ccc(S(C)(=O)=O)cc4)cn3)cc2)C(=O)c2nn(-c3ccccc3)nc2C)cn1.O=C(O)C(F)(F)F	84%	21%	11%
Cc1sc2ncnc(Sc3nc4ccccc4[nH]3)c2c1C	99%	100%	14%
Cc1cc(N)c2cc(NC(=O)c3cc(C(F)(F)F)cc(C(F)(F)F)c3)ccc2n1.Cl	100%	99%	100%

SMILES	Inhibition (Plasmodium falciparum [1])	Inhibition (Plasmodium falciparum [2])	Inhibition (HepG2)
CC(C)OCCCNC(=O)c1nc(-c2cccc(C(F)(F)F)c2)sc1C(C)C	94%	34%	0%
COc1ccc2ncc(Cl)c(CCN3CCC(NCc4ccc5c(n4)NC(=O)CO5)CC3)c2c1.Cl	92%	26%	25%
Cc1ccc(O)cc1Nc1ccnc2ccc(-c3cccc(CNCCN(C)C)c3)cc12	100%	46%	0%
COC(=O)CNC(c1ccccc1)c1cc(Br)ccc1NC(=O)c1ccccc1Br (stereo unspecified)	99%	77%	10%
Cc1cccc2nc(-c3ccc(-c4ccc(CN5CCN(CC6CCCN(C)C6)CC5)cc4)s3)[nH]c12.O=C(O)C(F)(F)F (stereo unspecified)	100%	99%	63%
Cl.O=[N+]([O-])c1ccc(C(O)CNCCc2ccccc2)cc1OCc1ccccc1 (stereo unspecified)	94%	67%	0%
Cc1noc(C)c1-c1ccc2c(Nc3cccc4c3-c3ccccc3C4=O)c(C(=O)NCc3ccccc3I)cnc2c1	99%	99%	27%
Cc1nc2nc(N)nc(N)c2c(C)c1Cc1ccc(O)cc1.Cl	94%	0%	64%
Cc1ccc(-c2ccn(Cc3ccc(OCc4ccccc4)cc3)n2)cn1.Cc1ccc(-c2ccnn2Cc2ccc(OCc3ccccc3)cc2)cn1	93%	92%	1%
CN(CCc1ccccc1)c1ncc(-c2ccccc2CNCc2ccccc2O)cn1	99%	94%	10%
Cc1ccccc1Cc1cccc(/N=C(\N)Nc2ccc(Cl)cc2)n1	91%	56%	48%
CCCNCc1ccc(-c2ccc(CN(CCOC)C(=O)/C=C/c3ccccc3C)cc2)nc1.O=C(O)C(F)(F)F	95%	39%	13%
CCn1c(-c2nonc2N)nc2c(-c3ccccc3)ncc(OCCCNCCCN3CCOCC3)c21.O=C(O)C(F)(F)F	100%	91%	28%
O=C(Nc1cc(C(F)(F)F)cc(C(F)(F)F)c1)NC(CCCN1CCC2(CC1)OCc1ccccc12)c1ccc(Cl)c(Cl)c1 (stereo unspecified)	94%	87%	26%
CN(C)CC(=O)Nc1ccc(-c2ccc3ccnc(N)c3c2)cc1.O=C(O)C(F)(F)F	100%	99%	69%
Cc1cccc2nc(-c3cccc(-c4cccc(CNCc5cnn(-c6ccccc6)n5)c4)c3)[nH]c12.O=C(O)C(F)(F)F	99%	38%	12%
CC(C)(C)c1ccc(OCC(=O)NC2CCN(c3ccnc4cc(Cl)ccc34)C2)cc1.O=C(O)C(F)(F)F (stereo unspecified)	98%	100%	17%
N#Cc1ccc(N2C[C@@H](OCc3ccccc3)C[C@H]2C(=O)NCCC(c2ccccc2)c2ccccc2)c2ccccc12	93%	96%	11%
CC(C)C[C@H](NC(=O)c1ccc(OCCN2CCOCC2)cc1)C(=O)N[C@H](/C=N/N1CCN(C)C1=O)CCc1ccccc1	90%	65%	3%
COc1nc2c(CCN3CC[C@@H](NCc4cc(C#N)c5c(c4)CCO5)[C@@H](O)C3)ccnc2cc1F.Cl	92%	35%	21%
Cc1cc(Nc2cccc(Cl)c2)nc2ccc(NC(=O)c3ccc(=O)[nH]c3)cc12	100%	23%	12%

SMILES	Inhibition (Plasmodium falciparum [1])	Inhibition (Plasmodium falciparum [2])	Inhibition (HepG2)
CCOC(=O)C(=O)N1c2ccc(OCC)cc2-c2c(ssc2=S)C1(C)C	99%	100%	5%
Cc1ccc(Nc2nc3cc(Nc4ccnc(Nc5cccc(CS(C)(=O)=O)c5)n4)ccc3o2)cc1.O=C(O)C(F)(F)F	100%	81%	55%
COc1ccc(Oc2ccccc2CNCC2CCN(CC3CCCCC3)CC2)cc1.O=C(O)C(F)(F)F	85%	28%	34%
CCc1c(CCNCCCC(C)CCNCCc2ccc(OC)c(OC)c2CC)ccc(OC)c1OC.Cl (stereo unspecified)	100%	27%	99%
Cc1ccc(-n2nc3ccc(NC(=O)c4ccc([N+](=O)[O-])o4)cc3n2)cc1C	94%	95%	20%
NC1=NC(c2ccccc2)(c2ccccc2)C(=O)N1CCCCc1ccccn1	94%	56%	10%
Cl.O=C(NC1CCC(N2CCN(c3cccc4[nH]ccc34)CC2)CC1)c1cc2cccnc2[nH]1 (stereo unspecified)	99%	85%	9%
COc1ccc(-c2nonc2NC(=O)c2cccc(C)c2)cc1OC	97%	8%	24%
O=C(NCCCc1ccccc1)c1ccc(O)c(-c2cc(Cl)cc(Cl)c2)c1	99%	98%	0%
CCOc1cc(C(C)C)ccc1C1CCN(CCCCNC(=O)c2ccc(NC(=O)c3ccc(Cl)cc3)cc2)CC1	100%	98%	32%
COc1cc(C=NN=c2cc(C)[nH]c3ccccc23)cc(OC)c1OC	100%	95%	5%
C[C@@H](CC1CCCCC1)OC(=O)N(C)[C@@H]1CCN(C#N)C1	95%	96%	5%
Cc1cnc(C[S+]([O-])c2nc3cc(C(F)(F)F)ccc3[nH]2)cc1OCc1ccccc1 (stereo unspecified)	93%	76%	0%
CCCCc1cc(NCc2ccncc2)nc(Nc2cccc(OC)c2)n1	100%	56%	41%
Cn1nc(C(=O)N2CCC(c3[nH]ncc3Cc3ccccc3)CC2)c2ccccc2c1=O	95%	95%	5%
Cc1cc(C)c2nc(N3CCC(C(=O)NCCCN4CCC(N5CCCCC5)CC4)CC3)sc2c1	99%	34%	99%
CN(CC(=O)Nc1cc(C(F)(F)F)ccc1-n1cncn1)Cc1ccc2ccccc2c1	98%	99%	18%
Fc1ccc2cc(C=Cc3ccncc3)[nH]c2c1	100%	89%	0%
Nc1c(Cl)cc(C(O)CNCCCCCOCCCc2ccc(O)c3ncccc23)cc1Cl.O=C(O)/C=C/C(=O)O (stereo unspecified)	90%	12%	65%
O=C(Nc1ccc(F)cc1)NC1CCN(CCCCCNC(=O)C2CC2c2ccc(Cl)c(Cl)c2)CC1 (stereo unspecified)	100%	20%	46%
